Measurements taken from PubChem BioAssay (Tox21).
Values joined by “and” are separate entries in the source; they are usually repeats but may differ in a detail not shown here. Identical values can stand only once. Active and inactive are the calls of the source. A call without a number means that no potency is given here. Calls follow the shape of the full dose curve.

experiment: G protein-coupled receptor (GPCR) small molecule agonists, calcium flux assay: HEK293 wild type cell line counter screen (AID 1920065); settings: HEK293 WT calcium flux, fluorescence, agonist mode; series mostly up to 57.6 µM
Excerpt: U.S. Tox21 Program National Center for Advancing Translational Sciences [NCATS] Division of Preclinical Innovation [DPI] U.S. Environmental Protection Agency [EPA] National Institutes of Environmental Health Sciences [NIEHS] National Toxicology Program [NTP] U.S. Food and Drug Administration [FDA] Assay overview: The increased intracellular calcium release that occurred upon G protein-coupled receptor (GPCR) activation led to the frequent use of calcium flux assays to detect GPCR activation. For the purpose of studying and screening compounds that may activate GPCR, receptor-overexpressing models were typically generated using Hek293 wild-type (WT) cells. In order to eliminate the compounds that may have induced calcium release for non-specific activation, a counter-assay utilizing calcium flux on Hek293 WT cells was performed. The data were formulated in order to serve as a control for any calcium flux detection utilizing Hek293 cells with either GPCR overexpression or gene modification. The procurement of Hek293 WT cells from ATCC. Fluorescence intensity can be utilized to determine the activation of the compound in a calcium flux assay. As a counter control, this cell line was utilized to screen the Tox21 10K compound library.
Assay Protocol Summary: Hek293 cells were dispensed at 1500cells/4uL/well in 1536-well black wall/clear bottom plates using a multidrop dispenser. After the assay plates were incubated at a 37 C/5% CO2 incubator for 18 hours, 4 uL of Calcium Dye Solution was added to each well. The plates were incubated at 37 C for 1 hour. For agonist mode, 23 nL of compounds dissolved in DMSO, positive control (ATP) or DMSO only was transferred to the assay plate by a pin tool station. The fluorescence intensity in the plates was measured using FDSS 7000EX kinetic plate reader with a filter set of Ex/Em=480/540 for 3 min at 1 sec intervals. Each test compound was measured at 15 concentrations and in triplicates.
Potency is read from the fitted curve at half-maximal effect.

Question: Which Potency does the source give for CC(=O)CC(C)(C)O here?
Answer: inactive

Question: With C[N+](C)(C)CCCCCC[N+](C)(C)C as the compound, how does the Potency read?
Answer: inactive

Question: For C[C@]12CC[C@@H]3c4ccc(O)cc4C[C@@H](CCCCCCCCCS(=O)CCCC(F)(F)C(F)(F)F)[C@H]3[C@@H]1CC[C@@H]2O (stereo not given in full), which Potency is on record?
Answer: inactive

Question: Which Potency does the source give for O=C(O)c1ccccc1C(=O)O here?
Answer: inactive

Question: For CCN=c1cc2oc3cc(NCC)c(C)cc3c(-c3ccccc3C(=O)OCC)c-2cc1C, which Potency is on record?
Answer: 38.8 µM (active) and 30.9 µM (active)

Question: With COc1ccc(Cl)cc1C(=O)NCCc1ccc(S(=O)(=O)NC(=O)NC2CCCCC2)cc1 as the compound, how does the Potency read?
Answer: inactive

Question: With CCOC(=O)c1ccc(O)cc1 as the compound, how does the Potency read?
Answer: inactive

Question: For ClC/C=C/CCl, which Potency is on record?
Answer: inactive

Question: With Cc1cc(Cc2cc(C)cc(C(C)(C)C)c2O)c(O)c(C(C)(C)C)c1 as the compound, how does the Potency read?
Answer: inactive

Question: For CCCCCCCCCCCCCCCCCC(=O)OCC(O)CO (stereo not given), which Potency is on record?
Answer: inactive

Question: With Nc1nc2ccccc2[nH]1 as the compound, how does the Potency read?
Answer: inactive

Question: Which Potency does the source give for CCCCC(CC)COC(=O)c1ccc(N(C)C)cc1 (stereo not given) here?
Answer: inactive

Question: Which Potency does the source give for C#CC1(O)CC[C@H]2[C@@H]3CCC4=CCCC[C@@H]4[C@H]3CC[C@@]21C (stereo not given in full) here?
Answer: inactive

Question: For CC(=O)Nc1c(I)c(NC(C)=O)c(I)c(C(=O)O)c1I, which Potency is on record?
Answer: inactive

Question: With CC1(C)OC[C@@H]2O[C@@]3(C(=O)O)OC(C)(C)O[C@H]3[C@@H]2O1 as the compound, how does the Potency read?
Answer: inactive

Question: With O=C(OCCOCCOC(=O)c1ccccc1)c1ccccc1 as the compound, how does the Potency read?
Answer: inactive

Question: Which Potency does the source give for NC(=O)/N=N/C(N)=O here?
Answer: inactive

Question: For CCCCCCC(C)O (stereo not given), which Potency is on record?
Answer: inactive

Question: With CC(C)(C)NC(=O)[C@H]1CC[C@H]2[C@@H]3CC[C@H]4NC(=O)C=C[C@]4(C)[C@H]3CC[C@]12C as the compound, how does the Potency read?
Answer: inactive

Question: With NNc1ccc(C(=O)O)cc1 as the compound, how does the Potency read?
Answer: inactive

Question: For NC(=O)c1cccnc1, which Potency is on record?
Answer: inactive

Question: With Cc1nnc(NS(=O)(=O)c2ccc(N)cc2)s1 as the compound, how does the Potency read?
Answer: inactive

Question: For Brc1cc(Oc2cc(Br)c(Br)c(Br)c2Br)c(Br)c(Br)c1Br, which Potency is on record?
Answer: inactive

Question: With O=C1O[C@H]([C@H](O)CO)C(O)=C1O as the compound, how does the Potency read?
Answer: inactive

Question: With CC(C)CC(C)CC(O)CC(C)C (stereo not given) as the compound, how does the Potency read?
Answer: inactive

Question: With C[Si](O[Si](C)(C)C)O[Si](C)(C)C as the compound, how does the Potency read?
Answer: inactive

Question: With Cc1cccc(O)c1C as the compound, how does the Potency read?
Answer: inactive

Question: With C1CNCCN1 as the compound, how does the Potency read?
Answer: inactive

Question: With Cc1ccc(C)c(O)c1C as the compound, how does the Potency read?
Answer: inactive

Question: Which Potency does the source give for Cc1c(N(C)CS(=O)(=O)O)c(=O)n(-c2ccccc2)n1C here?
Answer: inactive

Question: For CCCCCCCCOc1ccc(C(=O)c2ccccc2)c(O)c1, which Potency is on record?
Answer: inactive

Question: For C[C@H]1C[C@@H]2[C@H]([C@@H](O)C[C@@]3(C)[C@H]2CC[C@]3(O)C(=O)CO)[C@@]2(C)C=CC(=O)C=C12, which Potency is on record?
Answer: inactive

Question: For Nc1nc2ncc(CNc3ccc(C(=O)N[C@@H](CCC(=O)O)C(=O)O)cc3)nc2c(=O)[nH]1, which Potency is on record?
Answer: inactive

Question: Which Potency does the source give for O=C(O)CCCCC1CCSS1 (stereo not given) here?
Answer: inactive

Question: With CC(=O)Oc1ccc(C(c2ccc(OC(C)=O)cc2)c2ccccn2)cc1 as the compound, how does the Potency read?
Answer: inactive

Question: For C=C(C)CNCC, which Potency is on record?
Answer: inactive

Question: Which Potency does the source give for CC(C)OB(OC(C)C)OC(C)C here?
Answer: inactive

Question: With CC(=O)Oc1ccc(C)cc1 as the compound, how does the Potency read?
Answer: inactive

Question: With CCO[Si](CCCNC(N)=O)(OCC)OCC as the compound, how does the Potency read?
Answer: inactive

Question: For Cc1ccccc1C(OCCN(C)C)c1ccccc1 (stereo not given), which Potency is on record?
Answer: inactive
